Measured values as given in PubChem BioAssay.
Results filed as inconclusive are left out. Active and inactive are the calls of the source.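 Rule for the calls, unless noted: active = aptamer binding inhibition above 30%, about 3 SD of noise from non-fluorescent compounds; inactive = inhibition at or below 30%.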

Columns and labels:
[1] = yeast TOR pathway RPL19A-GFP modulators, primary screen, cell-based, S. cerevisiae, multiplex flow cytometry (AID 1862; in the data active = percent of DMSO control GFP below about 86%;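 note: lower values mimic rapamycin by blocking the RPL19A rise seen in DMSO cells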); conditions: S. cerevisiae RPL19A-GFP strain, flow cytometry fluorescence, 3 h; at 10 µM; stronger effect = lower value
[2] = modulators of MEP2-GFP levels in yeast, primary screen, S. cerevisiae, multiplex flow cytometry (AID 1867;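 active = GFP response, as percent of the DMSO control, above the screen-wide mean plus 3 SD, about 139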;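 note: median GFP channel fluorescence of barcode-gated MEP2-GFP cells measured by flow cytometry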); conditions: S. cerevisiae MEP2-GFP strain, 3 h, at 10 µM, stronger effect = higher value, 100% means same as DMSO wells
[3] = modulators of CIT2-GFP expression in yeast, primary screen, S. cerevisiae, GFP fusion, multiplex flow cytometry (AID 1870;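 active = percent response above a set limit, the screen-wide mean plus 3 SD, cut at about 130% in these data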;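 note: barcoded CIT2-GFP strain pooled with four other GFP strains with rapamycin as positive control; median GFP fluorescence per well over plate mean of DMSO wells so 100% = DMSO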); conditions: 3 h, at 10 µM, stronger effect = higher value
[4] = modulators of LAP4-GFP expression in yeast, primary screen, S. cerevisiae, multiplex flow cytometry (AID 1873;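 active = GFP signal, as percent of the solvent control, above the screen mean plus 3 SD, about 149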); conditions: 3 h, at 10 µM, stronger effect = higher value
[5] = modulators of AGP1-GFP expression in yeast TOR pathway, primary screen, cell-based, multiplex flow cytometry, S. cerevisiae (AID 1887;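 active = GFP signal above the screen-wide mean plus 3 SD, that is over about 124.5% of the solvent control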;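 note: AGP1-GFP fusion strain of S. cerevisiae within a five-strain barcoded multiplex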); conditions: 3 h, at 10 µM, stronger effect = higher value
[6] = inhibitors of CD8+ T cell-vesicle binding, pilot screen, LFA-1/ICAM-1 modulator project, MLPCN validation set, flow cytometry (AID 2523;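 active = response below a set limit, under 55% cells CD8-positive and vesicle-bound, and CD8 cells' 90th-percentile brightness under 279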;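 for vesicle binding response: mean PE anti-B7-1 fluorescence of CD8+ cells relative to row control; 100% = QL9-loaded vesicles with DMSO vehicle in the same plate row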); conditions: 2C mouse CD8+ T cells, at 7 µM, stronger effect = lower value; double positive events: measured here: CD8+/vesicle+ event percentage
[7] = target: Integrin beta-1 (Homo sapiens) + Integrin alpha-4 (Homo sapiens) (UniProt P13612+P05556); experiment: inhibition of HUTS-21 binding to VLA-4, pilot screen, VLA-4 allosteric modulator project, U937 cells, HUTS-21 mAb, flow cytometry, validation set (AID 2674;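 active = inhibition above 50%, about 3 SD of the validation set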;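 note: antibody binding induced by the VLA-4 ligand LDV present at three times its Kd; 0% = LDV ligand with antibody and no compound and 100% = antibody without LDV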); conditions: HUTS-21 LIBS mAb binding, at 6.7 µM, stronger effect = higher value, binding induced by LDV ligand
[8] = superoxide lowering in aged yeast cells, pilot screen, validation compound set (AID 2706;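 active = superoxide response below 65% of plate, a cut near 3 SD across the whole screen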;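 note: yeast exposed to compound for one week at 30 degrees C before staining; 100% = mean of all compound wells on the same plate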); conditions: S. cerevisiae aging, superoxide DHE fluorescence; at 10 µM; stronger effect = lower value
[9] = target: Beta-adrenergic receptor kinase 1 (Homo sapiens) (UniProt P25098); experiment: GRK2 binders displacing RNA aptamer, biochemical, validation, human GRK2, bead flow cytometry (AID 488806); conditions: bead-bound GRK2, FAM-aptamer displacement, at 10 µM, stronger effect = higher value
[10] = target: Beta-2 adrenergic receptor (Homo sapiens) (UniProt P07550); experiment: beta2AR agonists driving receptor internalization, pilot screen, cell-based, FAP fluorogen, flow cytometry, validation set (AID 504459;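 active = percent response above 42, roughly 3 SD of non-fluorescent test compounds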;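 note: agonist-driven loss of surface beta2AR via internalization measured by FAP dye flow cytometry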); conditions: Am2.2-beta2AR cells, FAP surface receptor flow cytometry; at 10 µM; stronger effect = higher value
[11] = target: AP-2 complex subunit beta (Homo sapiens) (UniProt P63010); experiment: inhibitors of arrestin peptide binding to AP2, pilot screen, biochemical, validation set, GST-AP2 beads, flow cytometry (AID 504541;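 active = inhibition above 54%, about 3 SD of non-fluorescent compounds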;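 note: AP2 carries R879A mutation and is captured from E. coli lysate; bead-bound FITC arrestin peptide fluorescence measuring arrestin peptide binding to AP2; 0% = DMSO wells and 100% = excess unlabeled arrestin peptide control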); conditions: FITC arrestin peptide, at 10 µM, stronger effect = higher value, AP2 beta2 appendage fragment, R879A mutant
[12] = yeast V-ATPase proton transport modulators, S. cerevisiae, pHLuorin, HTS validation (AID 504600; in the data active = response above about 15%;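 note: plate controls were DMSO for no effect and reference compound for full effect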); conditions: S. cerevisiae pHLuorin cytosolic pH, at 10 µM, stronger effect = higher value
[13] = system: anti-desmoglein-3 scFv antibody binding to human DSG3; experiment: inhibitors of anti-DSG3 scFv binding to DSG3, pilot screen, biochemical, validation compound set, bead-based, flow cytometry (AID 588368;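 active = binding below the plate cutoff, the plate median minus 3 SD, with a reading above zero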;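 note: signal is the median channel fluorescence of bead-bound GFP antibody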); conditions: Protein G beads, DSG3-Fc, scFv-GFP binding, at 10 µM, stronger effect = lower value
[14] = inhibitors of fungal efflux pumps CDR1, CDR2, MDR1, pilot screen, validation compound set, multiplex, phenotypic (AID 588506;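 active = efflux inhibition above 0.42, the validation set average plus 4 SD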;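 note: Nile Red retained in cells so higher fluorescence means more efflux inhibition; 0 = negative control wells and 1 = enniatin B 25 µM full block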); conditions: S. cerevisiae pump-expressing triplex, Nile Red efflux flow cytometry; at 10 µM; stronger effect = higher value; the pumps come from Candida albicans
[15] = target: ATP-binding cassette sub-family B member 6 (Homo sapiens) (UniProt Q9NP58); experiment: ABCB6 transporter inhibitors, pilot screen, K562-ABCB6 cells, flow cytometry, validation set (AID 588550;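 active = inhibition above the screen-wide mean plus 3 SD, about 51%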;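 note: 0% = DMSO wells and 100% = benzethonium chloride 70 µM positive control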); conditions: K562-ABCB6 porphyrin accumulation, 1 h, at 10 µM, stronger effect = higher value
[16] = promoters of myeloid differentiation in arrested cells, primary screen, cell-based, GFP/MAC1 double positive, flow cytometry, validation set (AID 588685;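 active = differentiation response of at least 50%, scaled between solvent and reference control, from cells with both markers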;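 note: compound exposure lasts four days before antibody staining and flow analysis; 0% = DMSO wells and 100% = 5 µM fulvestrant positive control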); conditions: ER-HoxA9 marrow cells, stronger effect = higher value, normalized: vehicle 0, fulvestrant 100

Chain of ATP-binding cassette sub-family B member 6 (Homo sapiens) (Q9NP58 whole entry, looked up): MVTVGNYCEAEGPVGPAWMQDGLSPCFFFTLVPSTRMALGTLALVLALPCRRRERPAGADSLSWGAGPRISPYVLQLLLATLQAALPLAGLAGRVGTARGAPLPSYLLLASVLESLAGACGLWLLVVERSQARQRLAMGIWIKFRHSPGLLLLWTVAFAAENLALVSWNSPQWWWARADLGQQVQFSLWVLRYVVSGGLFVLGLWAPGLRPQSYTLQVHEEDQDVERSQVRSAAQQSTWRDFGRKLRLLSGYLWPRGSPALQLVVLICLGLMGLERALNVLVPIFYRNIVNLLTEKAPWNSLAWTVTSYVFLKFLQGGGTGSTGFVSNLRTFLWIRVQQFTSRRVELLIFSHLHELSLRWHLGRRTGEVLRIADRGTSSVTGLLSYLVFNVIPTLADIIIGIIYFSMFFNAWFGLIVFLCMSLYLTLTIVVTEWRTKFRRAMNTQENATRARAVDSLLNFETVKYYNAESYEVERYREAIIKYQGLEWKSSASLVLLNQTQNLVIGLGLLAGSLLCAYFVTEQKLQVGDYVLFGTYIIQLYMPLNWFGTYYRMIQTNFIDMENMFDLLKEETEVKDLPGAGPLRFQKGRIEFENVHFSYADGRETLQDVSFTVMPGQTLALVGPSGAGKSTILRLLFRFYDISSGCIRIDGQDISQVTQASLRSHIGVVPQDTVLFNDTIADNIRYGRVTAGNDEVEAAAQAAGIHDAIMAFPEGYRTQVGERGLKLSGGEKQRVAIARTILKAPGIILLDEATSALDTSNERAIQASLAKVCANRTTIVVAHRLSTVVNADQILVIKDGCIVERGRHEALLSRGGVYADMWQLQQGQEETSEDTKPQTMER
Chain of Beta-2 adrenergic receptor (Homo sapiens) (P07550 whole entry, looked up): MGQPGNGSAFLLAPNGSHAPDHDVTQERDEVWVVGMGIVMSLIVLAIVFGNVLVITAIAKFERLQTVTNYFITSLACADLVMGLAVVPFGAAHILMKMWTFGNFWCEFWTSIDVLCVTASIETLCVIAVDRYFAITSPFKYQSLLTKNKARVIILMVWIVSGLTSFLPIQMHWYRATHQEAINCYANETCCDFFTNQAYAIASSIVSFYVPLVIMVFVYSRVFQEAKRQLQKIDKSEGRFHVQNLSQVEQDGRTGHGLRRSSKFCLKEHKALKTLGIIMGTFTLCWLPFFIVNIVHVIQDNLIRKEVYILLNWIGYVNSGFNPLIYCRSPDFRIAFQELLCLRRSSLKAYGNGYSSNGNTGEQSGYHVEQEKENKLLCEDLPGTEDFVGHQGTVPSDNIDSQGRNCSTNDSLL
Chain of AP-2 complex subunit beta (Homo sapiens) (P63010 whole entry, looked up, the tested form may be a part, one chain of several): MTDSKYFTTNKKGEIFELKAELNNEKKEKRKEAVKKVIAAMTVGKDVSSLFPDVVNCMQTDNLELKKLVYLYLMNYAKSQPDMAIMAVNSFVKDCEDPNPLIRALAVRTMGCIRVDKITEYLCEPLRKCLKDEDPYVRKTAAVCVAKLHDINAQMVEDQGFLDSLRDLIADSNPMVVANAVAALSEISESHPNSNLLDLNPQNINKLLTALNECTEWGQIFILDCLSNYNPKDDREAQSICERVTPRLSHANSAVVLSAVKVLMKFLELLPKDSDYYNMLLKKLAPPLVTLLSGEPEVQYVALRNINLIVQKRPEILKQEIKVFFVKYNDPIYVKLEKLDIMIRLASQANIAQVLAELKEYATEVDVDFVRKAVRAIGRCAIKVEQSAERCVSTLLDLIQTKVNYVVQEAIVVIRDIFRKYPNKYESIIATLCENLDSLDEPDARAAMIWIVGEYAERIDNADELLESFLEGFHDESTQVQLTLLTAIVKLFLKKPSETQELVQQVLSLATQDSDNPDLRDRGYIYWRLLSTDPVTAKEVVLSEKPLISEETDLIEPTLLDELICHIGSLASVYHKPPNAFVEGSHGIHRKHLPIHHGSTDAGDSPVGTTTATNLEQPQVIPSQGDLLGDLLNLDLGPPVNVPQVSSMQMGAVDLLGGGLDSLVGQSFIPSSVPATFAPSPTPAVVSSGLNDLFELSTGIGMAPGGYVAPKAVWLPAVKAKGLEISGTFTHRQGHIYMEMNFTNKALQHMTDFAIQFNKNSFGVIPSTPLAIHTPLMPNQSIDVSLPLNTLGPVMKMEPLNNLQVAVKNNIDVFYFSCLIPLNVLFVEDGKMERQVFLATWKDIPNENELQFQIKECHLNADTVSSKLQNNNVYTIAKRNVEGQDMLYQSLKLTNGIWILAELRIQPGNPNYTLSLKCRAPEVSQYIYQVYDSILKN
Chain of Integrin beta-1 (Homo sapiens) + Integrin alpha-4 (Homo sapiens) (P05556 whole entry, looked up): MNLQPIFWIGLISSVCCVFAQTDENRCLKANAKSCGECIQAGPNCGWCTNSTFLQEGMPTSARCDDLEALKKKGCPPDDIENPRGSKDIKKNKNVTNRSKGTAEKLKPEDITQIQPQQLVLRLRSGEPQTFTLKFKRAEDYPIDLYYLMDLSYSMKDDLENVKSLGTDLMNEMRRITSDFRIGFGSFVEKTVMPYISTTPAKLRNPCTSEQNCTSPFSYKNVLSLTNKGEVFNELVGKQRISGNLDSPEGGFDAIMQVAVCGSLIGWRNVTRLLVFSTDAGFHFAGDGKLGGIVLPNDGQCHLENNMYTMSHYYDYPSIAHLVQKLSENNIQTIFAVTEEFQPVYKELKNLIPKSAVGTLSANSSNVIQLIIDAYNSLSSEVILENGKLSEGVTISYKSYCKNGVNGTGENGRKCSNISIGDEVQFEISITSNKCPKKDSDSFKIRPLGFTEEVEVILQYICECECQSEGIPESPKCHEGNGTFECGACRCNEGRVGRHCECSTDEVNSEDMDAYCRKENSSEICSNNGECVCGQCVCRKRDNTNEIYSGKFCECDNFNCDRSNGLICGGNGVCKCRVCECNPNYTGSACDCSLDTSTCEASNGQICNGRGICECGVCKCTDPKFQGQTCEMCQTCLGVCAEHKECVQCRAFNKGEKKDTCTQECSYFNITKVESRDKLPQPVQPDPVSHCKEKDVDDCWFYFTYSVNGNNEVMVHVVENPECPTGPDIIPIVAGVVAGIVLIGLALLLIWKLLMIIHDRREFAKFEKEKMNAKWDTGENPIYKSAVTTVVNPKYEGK
Chain of Integrin beta-1 (Homo sapiens) + Integrin alpha-4 (Homo sapiens) (P13612 whole entry, looked up): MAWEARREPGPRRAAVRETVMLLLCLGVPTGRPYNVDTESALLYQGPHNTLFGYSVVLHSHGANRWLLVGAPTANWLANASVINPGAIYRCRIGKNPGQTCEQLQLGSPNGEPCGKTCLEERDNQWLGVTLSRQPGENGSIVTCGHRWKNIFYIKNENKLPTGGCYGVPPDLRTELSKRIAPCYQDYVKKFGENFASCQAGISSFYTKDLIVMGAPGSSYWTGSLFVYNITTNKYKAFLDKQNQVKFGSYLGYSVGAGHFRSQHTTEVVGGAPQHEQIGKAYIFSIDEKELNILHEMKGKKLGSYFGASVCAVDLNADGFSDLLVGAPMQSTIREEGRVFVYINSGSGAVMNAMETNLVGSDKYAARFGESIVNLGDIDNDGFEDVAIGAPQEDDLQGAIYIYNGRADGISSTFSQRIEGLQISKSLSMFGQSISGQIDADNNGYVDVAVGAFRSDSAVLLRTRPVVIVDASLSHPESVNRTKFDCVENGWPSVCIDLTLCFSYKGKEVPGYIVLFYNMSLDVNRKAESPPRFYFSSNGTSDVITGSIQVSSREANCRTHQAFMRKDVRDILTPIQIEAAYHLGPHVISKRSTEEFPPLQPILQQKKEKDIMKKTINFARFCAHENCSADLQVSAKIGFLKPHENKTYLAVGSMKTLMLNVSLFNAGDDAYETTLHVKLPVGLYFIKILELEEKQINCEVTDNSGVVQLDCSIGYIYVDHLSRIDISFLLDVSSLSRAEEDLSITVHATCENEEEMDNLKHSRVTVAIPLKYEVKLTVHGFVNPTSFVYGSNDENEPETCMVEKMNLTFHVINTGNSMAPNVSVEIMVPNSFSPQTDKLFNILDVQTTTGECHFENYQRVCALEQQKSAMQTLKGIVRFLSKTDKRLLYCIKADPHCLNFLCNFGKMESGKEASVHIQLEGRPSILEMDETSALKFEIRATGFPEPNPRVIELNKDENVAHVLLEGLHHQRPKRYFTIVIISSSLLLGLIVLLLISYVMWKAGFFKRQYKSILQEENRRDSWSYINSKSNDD
Chain of Beta-adrenergic receptor kinase 1 (Homo sapiens) (P25098 whole entry, looked up): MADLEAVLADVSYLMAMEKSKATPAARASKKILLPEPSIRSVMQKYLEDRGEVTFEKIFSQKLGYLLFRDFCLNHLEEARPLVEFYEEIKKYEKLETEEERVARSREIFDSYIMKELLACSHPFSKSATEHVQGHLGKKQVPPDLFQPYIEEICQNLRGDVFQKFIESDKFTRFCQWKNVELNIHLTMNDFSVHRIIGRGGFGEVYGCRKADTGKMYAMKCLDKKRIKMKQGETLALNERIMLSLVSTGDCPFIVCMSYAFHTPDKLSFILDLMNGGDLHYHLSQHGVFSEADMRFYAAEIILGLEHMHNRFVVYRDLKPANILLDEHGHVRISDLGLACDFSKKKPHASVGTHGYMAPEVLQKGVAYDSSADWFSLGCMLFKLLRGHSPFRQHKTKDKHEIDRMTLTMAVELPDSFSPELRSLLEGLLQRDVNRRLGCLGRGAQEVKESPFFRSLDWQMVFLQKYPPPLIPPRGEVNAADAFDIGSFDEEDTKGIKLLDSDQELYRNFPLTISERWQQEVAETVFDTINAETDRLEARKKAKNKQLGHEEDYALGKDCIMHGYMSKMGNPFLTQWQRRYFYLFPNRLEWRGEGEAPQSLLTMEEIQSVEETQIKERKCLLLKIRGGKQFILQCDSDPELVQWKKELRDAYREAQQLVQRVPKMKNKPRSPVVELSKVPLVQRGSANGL

SMILES	percent of DMSO control GFP [1]	GFP response vs DMSO [2]	percent response of DMSO control [3]	GFP response vs DMSO [4]	GFP response, % of DMSO [5]	double positive events [6] [%]	vesicle binding response [6]	inhibition [7]	superoxide response (% of plate) [8]	aptamer binding inhibition [9]	response [10]	inhibition [11]	response [12]	binding (% of control) [13]	efflux inhibition (fraction of control) [14]	inhibition [15]	differentiation response [16]
CCOC(=O)C1=C[C@]2(CC)CCCN3CCc4c(n1c1ccccc41)[C@@H]32	98.4% (inactive)	107% (inactive)	96.6% (inactive)	104% (inactive)	96.5% (inactive)	56.4	43.9% (inactive)	-4.6% (inactive)	92.5% (inactive)	-1% (inactive)	-5% (inactive)	-10.5% (inactive)	4.61% (inactive)	97.2% (inactive)	-0.23 (inactive)	8% (inactive)	-3.67% (inactive)
CC(=O)[C@H]1CC[C@H]2[C@@H]3C[C@H](C)C4=CC(=O)CC[C@]4(C)[C@H]3[C@@H](O)C[C@]12C	95.9% (inactive)	116% (inactive)	102% (inactive)	86.9% (inactive)	92.6% (inactive)	63.6	151% (inactive)	2.58% (inactive)	95.6% (inactive)	8% (inactive)	-10% (inactive)	-0.56% (inactive)	2.7% (inactive)	108% (inactive)	0.09 (inactive)	9% (inactive)	-2.46% (inactive)
CC1(C)CC(C(CC(=O)O)c2ccccc2)CCO1 (stereo not given)	97.6% (inactive)	103% (inactive)	99.6% (inactive)	109% (inactive)	102% (inactive)	58.1	155% (inactive)	-1.79% (inactive)	99.7% (inactive)	0% (inactive)	-5.23% (inactive)	48.1% (inactive)	-5.35% (inactive)	95.7% (inactive)	0.05 (inactive)	2% (inactive)	37.6% (inactive)
Cc1nonc1CN(C)C(=O)c1ccc(OC2CCN(C(=O)c3cccnc3)CC2)cc1	103% (inactive)	105% (inactive)	109% (inactive)	98% (inactive)	102% (inactive)	57.8	176% (inactive)	12.3% (inactive)	94.8% (inactive)	0% (inactive)	-1.64% (inactive)	-7.99% (inactive)	2.88% (inactive)	103% (inactive)	0.05 (inactive)	12% (inactive)	-8.96% (inactive)
Cc1ccc2c(c1)c(=O)c1c3n2CCN(C(=O)CCl)C3CC1 (stereo not given)	96.3% (inactive)	102% (inactive)	97% (inactive)	106% (inactive)	111% (inactive)	58.2	198% (inactive)	-10.5% (inactive)	108% (inactive)	18% (inactive)	-25.7% (inactive)	20.6% (inactive)	-19.6% (inactive)	96.7% (inactive)	0.46 (active)	1% (inactive)	0.92% (inactive)
CCOC(=O)C1(Cc2cccc(Cl)c2)CCCN(C2CCN(C(C)=O)CC2)C1 (stereo not given)	101% (inactive)	101% (inactive)	102% (inactive)	101% (inactive)	100% (inactive)	60.5	42.6% (inactive)	-7.72% (inactive)	106% (inactive)	-3% (inactive)	-8.31% (inactive)	34.6% (inactive)	-5.5% (inactive)	177% (inactive)	-0.1 (inactive)	13% (inactive)	-0.73% (inactive)
CCOC(=O)[C@H]1O[C@@H]1C(=O)N[C@@H](CC(C)C)C(=O)NCCC(C)C	91.1% (inactive)	135% (inactive)	97.9% (inactive)	82.5% (inactive)	91.7% (inactive)	55.3	224% (inactive)	6.46% (inactive)	97% (inactive)	3% (inactive)	-8.75% (inactive)	-3.19% (inactive)	6.36% (inactive)	106% (inactive)	0.05 (inactive)	7% (inactive)	0.82% (inactive)
CC(=O)Oc1c2occc2cc2ccc(=O)oc12	98.4% (inactive)	103% (inactive)	87.2% (inactive)	114% (inactive)	98.9% (inactive)	57.9	140% (inactive)	-11.3% (inactive)	101% (inactive)	3% (inactive)	9.55% (inactive)	7.26% (inactive)	-2.03% (inactive)	101% (inactive)	0.51 (active)	8% (inactive)	10.4% (inactive)
Cc1ccc2c(c1)C(CCN)C(=O)N2Cc1ccccc1 (stereo not given)	102% (inactive)	104% (inactive)	109% (inactive)	96% (inactive)	101% (inactive)	66.6	234% (inactive)	-6.68% (inactive)	106% (inactive)	-4% (inactive)	-2.03% (inactive)	8.79% (inactive)	0.57% (inactive)	94.5% (inactive)	-0.14 (inactive)	1% (inactive)	-2.69% (inactive)
Cc1nc2c(c3c1[nH]c1ccccc13)C(=O)CC(C)(C)C2	99.1% (inactive)	114% (inactive)	86.3% (inactive)	114% (inactive)	102% (inactive)	59.1	186% (inactive)	6.4% (inactive)	99.2% (inactive)	3% (inactive)	31.6% (inactive)	6.18% (inactive)	-1.94% (inactive)	98.9% (inactive)	0.3 (inactive)	1% (inactive)	-5.6% (inactive)
